Test results as given in the supplement of paper PMC4840960.

Tested on: E18 rat cortical neuron-glia co-culture
Assay: myelination (MBP fiber length per Olig2+ nucleus), % of 1 µM DAPT response (DMSO = 0) (% of DAPT); higher = more myelination, active = 50 or more
Settings: 1 µM; treatment time: 8 days (DIV5-DIV13)
In short: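 Myelination, expressed as continuous straight MBP fiber length per Olig2+ nucleus, was normalised to 0.1 % DMSO as 0 and a 1 µM positive control as 100. The cultures were primary E18 rat cortical co-cultures dissociated with papain and plated at 20,000 cells/well on poly-d-lysine/laminin-coated 96-well plates. They received library compounds at 1 or 5 µM in myelination medium between DIV5 and DIV13. Analysis covered four 10X fields per well in duplicate wells after 4 % paraformaldehyde fixation and immunostaining for MBP and Olig2 with DAPI.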

myelination, inactive:
Oc1ccc(C2CNCCc3c2cc(O)c(O)c3Cl)cc1 (stereo not given) [Fenoldopam] -10.8, COc1ccc(CC(C)NCC(O)c2ccc(O)c(NC=O)c2)cc1 (stereo not given) [Formoterol] -12.6, C[C@](N)(Cc1ccc(O)c(O)c1)C(=O)O [Methyldopa] 22.3, Cc1cccc(C)c1OCC(C)N (stereo not given) [Mexiletine] 8.19, N=C(N)NC(=O)c1nc(Cl)c(N)nc1N [Amiloride] -12.4, CCN1CCN(C(=O)N[C@@H](C(=O)N[C@@H]2C(=O)N3[C@@H]2SC(C)(C)[C@@H]3C(=O)O)c2ccccc2)C(=O)C1=O [Piperacillin] -13.4, Oc1ncnc2[nH]ncc12 [Allopurinol] 6.93, CC(C)NCC(O)COc1ccc(CCOCC2CC2)cc1 (stereo not given) [Betaxolol] -12.6, CC1=C(/C=C/C(C)=C/C=C/C(C)=C/C(=O)O)C(C)(C)CCC1 [Retinoic Acid] -3.28, Cc1onc(-c2ccccc2)c1-c1ccc(S(N)(=O)=O)cc1 [Valdecoxib] -12.1, CC(C)(C#N)c1cc(Cn2cncn2)cc(C(C)(C)C#N)c1 [Anastrozole] -5.96, Cc1cnc(C(=O)NCCc2ccc(S(=O)(=O)NC(=O)NC3CCCCC3)cc2)cn1 [Glipizide] 2.75, O=C1c2c(O)cc(O)cc2O[C@H](c2ccc(O)c(O)c2)[C@H]1O [Distylin] -6.73, NC(=O)c1cnccn1 [Pyrazinamide] -16.4, CCOC(=O)C1=C(C)NC(C)=C(C(=O)OC)C1c1cccc([N+](=O)[O-])c1 (stereo not given) [Nitrendipine] -7.81, CCCN[C@H]1CCc2nc(N)sc2C1 [Pramipexole] -6.49, CN(C)CCOC(c1ccc(Cl)cc1)c1ccccn1 (stereo not given) [Carbinoxamine] 3.25, OC(c1cc(C(F)(F)F)nc2c(C(F)(F)F)cccc12)C1CCCCN1 (stereo not given) [Mefloquine] -11.1, CCCCC(=O)N(Cc1ccc(-c2ccccc2-c2nnn[nH]2)cc1)[C@H](C(=O)O)C(C)C [Valsartan] -7.17, COc1cc(C[C@@H](CO)[C@H](CO)Cc2ccc(O)c(OC)c2)ccc1O [Secoisolariciresinol] -4.03, CNCCCCOc1ccccc1Cc1ccccc1 [Bifemelane] -39.7, OC(CCN1CCCC1)(c1ccccc1)C1CCCCC1 (stereo not given) [Procyclidine] -4.99, CCOC(=O)[C@H](CCc1ccccc1)N[C@H]1CCc2ccccc2N(CC(=O)O)C1=O [Benazepril] -15.3, CCC[C@@H]1C[C@@H](C(=O)N[C@@H]([C@H]2O[C@H](SC)[C@H](O)[C@@H](O)[C@H]2O)[C@@H](C)O)N(C)C1 [Lincomycin] -22.9, CCc1cccc2c3c([nH]c12)C(CC)(CC(=O)O)OCC3 (stereo not given) [Etodolac] -10.5, O=C(O[C@@H]1Cc2c(O)cc(O)cc2O[C@@H]1c1cc(O)c(O)c(O)c1)c1cc(O)c(O)c(O)c1 [Epigallocatechin gallate] -23.8, Cc1occc(=O)c1O [Maltol] -10.1, CCCCN1CCCCC1C(=O)Nc1c(C)cccc1C (stereo not given) [Bupivacaine] -11.2, CC(=O)O[C@H]1C[C@@H]2CC[C@@H]3[C@H](CC[C@@]4(C)[C@H]3C[C@H]([N+]3(C)CCCCC3)[C@@H]4OC(C)=O)[C@@]2(C)C[C@@H]1N1CCCCC1 [Vecuronium Bromide] -15.8, Clc1ccc2nsnc2c1NC1=NCCN1 [Tizanidine] -26.5, CO[C@@]1(NC(=O)Cc2cccs2)C(=O)N2C(C(=O)O)=C(COC(N)=O)CS[C@@H]21 [Cefoxitin] -5.64, C[C@H]1COc2c(C3(N)CC3)c(F)cc3c(=O)c(C(=O)O)cn1c23 [Pazufloxacin] -22.4, Cc1cccc(Nc2ccncc2S(=O)(=O)NC(=O)NC(C)C)c1 [Torsemide] -11.6, CCn1cc(C(=O)O)c(=O)c2cc(F)c(N3CCNCC3)cc21 [Norfloxacin] -19.9, OCCN1C[C@H](O)[C@@H](O)[C@H](O)[C@H]1CO [Miglitol] -7.81, CC(C)(C)NCC(O)c1cc(O)cc(O)c1 (stereo not given) [Terbutaline] -15.9, O=C(O)c1cc(=O)c2c(OCC(O)COc3cccc4oc(C(=O)O)cc(=O)c34)cccc2o1 [Cromolyn Sodium] -7.17

Same assay, conditions: 5 µM; treatment time: 8 days (DIV5-DIV13)

myelination, inactive:
Oc1ccc(C2CNCCc3c2cc(O)c(O)c3Cl)cc1 (stereo not given) [Fenoldopam] -45, COc1ccc(CC(C)NCC(O)c2ccc(O)c(NC=O)c2)cc1 (stereo not given) [Formoterol] -14.5, C[C@](N)(Cc1ccc(O)c(O)c1)C(=O)O [Methyldopa] -8.85, Cc1cccc(C)c1OCC(C)N (stereo not given) [Mexiletine] 8.07, N=C(N)NC(=O)c1nc(Cl)c(N)nc1N [Amiloride] 16.9, CCN1CCN(C(=O)N[C@@H](C(=O)N[C@@H]2C(=O)N3[C@@H]2SC(C)(C)[C@@H]3C(=O)O)c2ccccc2)C(=O)C1=O [Piperacillin] 5.13, Oc1ncnc2[nH]ncc12 [Allopurinol] -0.27, C=CC1=C(C(=O)O)N2C(=O)[C@@H](NC(=O)/C(=N\OCC(=O)O)c3csc(N)n3)[C@H]2SC1 [Cefixime] 28.9, CC(C)NCC(O)COc1ccc(CCOCC2CC2)cc1 (stereo not given) [Betaxolol] -10.5, CC1=C(/C=C/C(C)=C/C=C/C(C)=C/C(=O)O)C(C)(C)CCC1 [Retinoic Acid] -10.5, Cc1onc(-c2ccccc2)c1-c1ccc(S(N)(=O)=O)cc1 [Valdecoxib] -45.9, CC(C)(C#N)c1cc(Cn2cncn2)cc(C(C)(C)C#N)c1 [Anastrozole] -11.9, Cc1cnc(C(=O)NCCc2ccc(S(=O)(=O)NC(=O)NC3CCCCC3)cc2)cn1 [Glipizide] -12.8, O=C1c2c(O)cc(O)cc2O[C@H](c2ccc(O)c(O)c2)[C@H]1O [Distylin] 0.864, NC(=O)c1cnccn1 [Pyrazinamide] -9.54, CCOC(=O)C1=C(C)NC(C)=C(C(=O)OC)C1c1cccc([N+](=O)[O-])c1 (stereo not given) [Nitrendipine] 1.09, CCCN[C@H]1CCc2nc(N)sc2C1 [Pramipexole] -14.4, CN(C)CCOC(c1ccc(Cl)cc1)c1ccccn1 (stereo not given) [Carbinoxamine] 8.5, OC(c1cc(C(F)(F)F)nc2c(C(F)(F)F)cccc12)C1CCCCN1 (stereo not given) [Mefloquine] -31.7, CCCCC(=O)N(Cc1ccc(-c2ccccc2-c2nnn[nH]2)cc1)[C@H](C(=O)O)C(C)C [Valsartan] -17.4, COc1cc(C[C@@H](CO)[C@H](CO)Cc2ccc(O)c(OC)c2)ccc1O [Secoisolariciresinol] -8.85, CNCCCCOc1ccccc1Cc1ccccc1 [Bifemelane] -28.5, OC(CCN1CCCC1)(c1ccccc1)C1CCCCC1 (stereo not given) [Procyclidine] 11.6, CCOC(=O)[C@H](CCc1ccccc1)N[C@H]1CCc2ccccc2N(CC(=O)O)C1=O [Benazepril] -6.97, CCC[C@@H]1C[C@@H](C(=O)N[C@@H]([C@H]2O[C@H](SC)[C@H](O)[C@@H](O)[C@H]2O)[C@@H](C)O)N(C)C1 [Lincomycin] 7.24, CCc1cccc2c3c([nH]c12)C(CC)(CC(=O)O)OCC3 (stereo not given) [Etodolac] 16.1, O=C(O[C@@H]1Cc2c(O)cc(O)cc2O[C@@H]1c1cc(O)c(O)c(O)c1)c1cc(O)c(O)c(O)c1 [Epigallocatechin gallate] -10.9, Cc1occc(=O)c1O [Maltol] -13.4, CCCCN1CCCCC1C(=O)Nc1c(C)cccc1C (stereo not given) [Bupivacaine] -16.6, CC(=O)O[C@H]1C[C@@H]2CC[C@@H]3[C@H](CC[C@@]4(C)[C@H]3C[C@H]([N+]3(C)CCCCC3)[C@@H]4OC(C)=O)[C@@]2(C)C[C@@H]1N1CCCCC1 [Vecuronium Bromide] -9.35, Clc1ccc2nsnc2c1NC1=NCCN1 [Tizanidine] -54.3, CO[C@@]1(NC(=O)Cc2cccs2)C(=O)N2C(C(=O)O)=C(COC(N)=O)CS[C@@H]21 [Cefoxitin] -13.8, C[C@H]1COc2c(C3(N)CC3)c(F)cc3c(=O)c(C(=O)O)cn1c23 [Pazufloxacin] 17.6, Cc1cccc(Nc2ccncc2S(=O)(=O)NC(=O)NC(C)C)c1 [Torsemide] -4.35, CCn1cc(C(=O)O)c(=O)c2cc(F)c(N3CCNCC3)cc21 [Norfloxacin] -11.1, OCCN1C[C@H](O)[C@@H](O)[C@H](O)[C@H]1CO [Miglitol] -16.8, CC(C)(C)NCC(O)c1cc(O)cc(O)c1 (stereo not given) [Terbutaline] -16.6, O=C(O)c1cc(=O)c2c(OCC(O)COc3cccc4oc(C(=O)O)cc(=O)c34)cccc2o1 [Cromolyn Sodium] -12.9
